NS1 function inh = blocks influenza NS1 protein function. Potency, µM (titrated, usually from 46.1 µM). 0.4% of 270,000 active; calls by dose curve; note: actives are rising curves; nearly all actives have a fitted effect of over 50% in size
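S. cerevisiae expressing influenza A NS1, grown in glucose, washed, then diluted 1:100 into pH 6.0 -URA galactose medium with 23 nl compound. Growth recovery read as OD600; NS1-free strain serves as control.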
Pf growth 96h = P. falciparum growth inhibition at 96 hours; P. falciparum luciferase reporter growth, 96 h; Potency, µM (series often up to 28.7 µM), hits mostly inhibitors; 6.9% of 320,000 active
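Two-generation exposure (96 h) targets delayed-death phenotype. Reporter parasites carrying integrated firefly luciferase, in red cells at 2% hematocrit and 0.05% parasitemia final, kept at 37 C, 5% CO2; luminescence loss indicates inhibition.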
CHX counter = affects cycloheximide protein synthesis inhibition readout, counter-screen; cell reporter, cycloheximide protein synthesis inhibition counterscreen; AID 2314; 12% of 300,000 active; max response, %; in the data active = max response mostly above about 13%, no sharp cut-off; inactive = mostly below about 14%; note: read at 38.3 µM for the half of the compounds with a filed dose
Sm TGR inh = S. mansoni TGR enzyme inhibition; 3% of 360,000 active; Potency, µM (titrated, usually from 114 µM), actives largely listed as inhibitors; Q962Y6; purified TGR, DTNB reduction, TNB absorbance 405 nm; AID 485364; note: nearly all actives have a fitted effect of over 60% in size
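TGR 20 nM + NADPH 100 uM (dispensed conc.), cpd preinc 15 min RT; start with NADPH (500 uM addition) then DTNB (15 mM addition). Kinetic TNB absorbance, 405 nm filter. Four-parameter Hill fit across titration.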
Pf growth 48h = P. falciparum growth inhibition at 48 hours (one generation); P. falciparum luciferase growth in erythrocytes, 48 h; Potency, µM (top dose mostly 28.7 µM), hits mostly inhibitors; 5.9% of 310,000 active; AID 504832
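Cell-based growth assay: transgenic P. falciparum expressing firefly luciferase, cultured in red cells within RPMI 1640 containing 0.5% w/v Albumax, 24 mM bicarbonate and gentamycin. A drop in luciferase activity indicates inhibition.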
Shiga toxin inh = Shiga toxin inhibition; Vero cells, Shiga toxin protein synthesis inhibition reporter; inhibition, % at 38.7 µM; 9.2% of 290,000 active; AID 2315; in the data active = inhibition mostly above about 28%, no sharp cut-off; inactive = mostly below about 43%
Each line names hits and unclear results; the compound was inactive in the other large screens. Compounds with a hit are over-represented: about 21% of the library has one in this group of screens. Unless noted, calls come from the whole dose curve; as a rule, active = well fitted curve in the direction sought with a large enough effect; inconclusive = small, poorly fitted or top-dose-only effect, or another doubt; inactive = no such curve, though single readings can be large; an effect the other way counts as inactive or inconclusive.

COc1cccc(/C=N/n2c(SC)nnc2-c2ccccc2)c1OC	none
CO/N=C(\C(=O)N[C@@H]1C(=O)N2C(C(=O)[O-])=C(C[n+]3cccc4c3CCC4)CS[C@H]12)c1csc(N)n1	none (no result: NS1 function inh, CHX counter, Sm TGR inh, Shiga toxin inh)
COc1cccc(NC(=O)CN2C(=O)NC3(CCCc4ccccc43)C2=O)c1 (configuration not stated)	Pf growth 96h 4.7µM (no result: NS1 function inh, CHX counter, Shiga toxin inh)
O=C(O)[C@@H](O)c1ccc(F)cc1	none (no result: Pf growth 96h, CHX counter, Sm TGR inh, Pf growth 48h, Shiga toxin inh)
CCOC(=O)/C=C1\Nc2ccccc2OC1=O	Pf growth 96h inconclusive, CHX counter 21, Pf growth 48h inconclusive
CCCCN(C)S(=O)(=O)c1ccc(C(=O)N(CCN(C)C)c2nc3ccc(C)cc3s2)cc1	CHX counter 20, Shiga toxin inh 44 (no result: NS1 function inh)
COc1ccc2c(CSc3nc4nc(C)cc(C)n4n3)cc(=O)oc2c1	Pf growth 48h 13µM
CCOc1cc2c(cc1OCC)C(c1ccc(OC)cc1)N(c1ccccc1)C(=O)C2 (configuration not stated)	Pf growth 48h inconclusive
Cc1noc(C(=O)Nc2ccc(F)cc2F)c1Cl	CHX counter 31, Sm TGR inh inconclusive
CC(Sc1nnc(-c2ccc(Cl)cc2)n1N)C(=O)NCC1CCCO1 (configuration not stated)	none (no result: NS1 function inh, CHX counter, Shiga toxin inh)
O=C(O)c1ccccc1-c1ccccc1C(=O)Nc1ccc2c(c1)Cc1cc(F)ccc1-2	none (no result: Pf growth 96h, CHX counter, Sm TGR inh, Pf growth 48h, Shiga toxin inh)
O=c1c2ccccc2nnn1CSc1nc2ccccc2c(=O)n1CCCO	none (no result: NS1 function inh)
COCCCn1c(=O)/c(=C\c2ccc(OC(F)F)c(OC)c2)s/c1=C(/C#N)C(=O)NCCOC	none
CC(=O)C1=C(c2ccc(F)cc2)N(C(C)=O)n2c(nnc2C2CCCCC2)S1	none (no result: NS1 function inh, Pf growth 96h, CHX counter, Pf growth 48h, Shiga toxin inh)
COc1ccc(N=C2S/C(=C\c3ccc(Cl)c([N+](=O)[O-])c3)C(=O)N2CCN(C)C)cc1	none
CCC(=O)Nc1ccc(-c2nc3ccccc3c(=O)o2)cc1	CHX counter 28, Shiga toxin inh 79 (no result: NS1 function inh)
O=S(=O)(N/N=C/c1ccc(Cl)cc1)c1ccc(Cc2ncc(C(F)(F)F)cc2Cl)s1	none (no result: Pf growth 96h)
Cc1ccc2c(CN3CCOCC3)cc(=O)oc2c1C	Pf growth 96h inconclusive
C#CCOCCOCCOCCNc1nc(N2CCOCC2)nc(N2CCN(C(=O)CCCCCCCCCCNC(=O)[C@H](CO)n3cc(CCCSC)nn3)CC2)n1	Pf growth 96h 0.522µM, Pf growth 48h 0.522µM (no result: NS1 function inh, CHX counter, Shiga toxin inh)
COc1cc(N)cc(NC(=O)c2ccncc2)c1	none
O=C1NC(=O)N(c2ccccc2)C(=O)/C1=C/c1ccc(Sc2ccccc2)o1	Sm TGR inh 25.1µM, Pf growth 48h inconclusive
CCOc1ccccc1CNc1nc2nc(C)cc(C)n2n1	none (no result: NS1 function inh, Pf growth 96h, CHX counter, Pf growth 48h, Shiga toxin inh)
Cc1cnc(C(=O)N2CCc3c([nH]c4ccccc34)C2c2ccc(F)cc2)cn1 (configuration not stated)	Pf growth 96h inconclusive, Pf growth 48h 5.2µM
COc1ccc(C2CC(=O)c3c([nH]c(C(=O)OCc4ccccc4)c3C)C2)cc1 (configuration not stated)	none (no result: NS1 function inh, Pf growth 96h, CHX counter, Pf growth 48h, Shiga toxin inh)
Cc1cccc(Nc2ncnc(N)c2[N+](=O)[O-])n1	Pf growth 96h inconclusive
CCOC(=O)c1c(NC(=S)Nc2ccc(OCC)cc2)sc2c1CCN(C)C2	Pf growth 96h 3.7µM, CHX counter 18, Pf growth 48h 8.3µM
O=C(Nc1cccc(S(=O)(=O)N2CCCCC2)c1)C1CCCN1S(=O)(=O)c1ccccc1F (configuration not stated)	Pf growth 96h inconclusive, Pf growth 48h 10µM (no result: NS1 function inh, CHX counter, Shiga toxin inh)
N#Cc1cccc(C(c2nnnn2CCc2ccccc2)N2CCN(C3CCCCC3)CC2)c1 (configuration not stated)	Pf growth 96h inconclusive
CCCOC(=O)CSc1nc(N2CCOCC2)c2c(c1C#N)CC(C)(C)OC2	Pf growth 96h 1.85µM, Pf growth 48h inconclusive
COc1cc(CNc2ccc(N3CCCC3)cc2)cc(Cl)c1OC	Pf growth 48h 3.3µM (no result: Sm TGR inh)
CCOc1ccccc1-c1noc(CCC(=O)Nc2cccnc2)n1	Pf growth 96h 8.28µM
CCc1nnc(NC(=O)CSCc2cc(=O)n3nc(C)sc3n2)s1	Pf growth 96h inconclusive
O=C(NCc1ccco1)C1CC(c2cc(C(F)(F)F)cc(C(F)(F)F)c2)=NO1 (configuration not stated)	none
CCc1ccc(C(=O)COC(=O)CNC(=O)c2ccc(N3C(=O)c4ccccc4C3=O)cc2)cc1	Pf growth 96h 15µM
CCOc1ccc(NCc2cccn2-c2nnc(N3CCC(C(=O)NCCc4ccc(OC)c(OC)c4)CC3)s2)cc1	none (no result: NS1 function inh, Pf growth 96h, CHX counter, Pf growth 48h, Shiga toxin inh)
CN(CC(=O)Nc1ccc(N2CCOCC2)cc1)CC(=O)Nc1ccc(N2CCOCC2)cc1	none
COc1ccccc1CNC(=O)CSc1ccsc1[N+](=O)[O-]	CHX counter 43, Shiga toxin inh 85 (no result: NS1 function inh)
Cc1ccc(CN2CCN(C3CCN(C(=O)Nc4ccccc4C(F)(F)F)CC3)C(=O)C2=O)cc1	none (no result: NS1 function inh, Pf growth 96h, CHX counter, Pf growth 48h, Shiga toxin inh)
O=C(CCC(=O)N1CCc2ccccc21)N1CCc2ccccc21	none (no result: Pf growth 96h, CHX counter, Sm TGR inh, Pf growth 48h, Shiga toxin inh)
O=C(COc1ccc(F)cc1)Nc1ccc(S(=O)(=O)N(Cc2ccccc2)c2ccccc2)cc1	none (no result: NS1 function inh, Pf growth 96h, CHX counter, Pf growth 48h, Shiga toxin inh)
O=C(CCNS(=O)(=O)c1ccccc1)N1CCCCCC1	Pf growth 96h inconclusive, CHX counter 32.2
Cc1ccc(-c2cn3nc(-c4ccccc4)c(-c4ccccc4)nc3n2)cc1	CHX counter 16, Pf growth 48h inconclusive
Cc1cc(Nc2ccc(F)c(Cl)c2)n2ncnc2n1	Pf growth 96h inconclusive, Pf growth 48h inconclusive
COc1ccc(OCC(=O)Nc2cccc(-c3nc4ccccc4o3)c2)cc1	Pf growth 96h inconclusive, CHX counter 45, Shiga toxin inh 123
COc1ccc(-n2cc(CNCc3cccnc3)c(-c3cccc(F)c3)n2)cc1	Pf growth 96h inconclusive, Pf growth 48h 13µM
COc1ccccc1C(=O)N/N=C/c1ccc(Cl)s1	Pf growth 96h inconclusive, CHX counter 49, Shiga toxin inh 78
N#Cc1ccc(-n2c(-c3ccccc3)nnc2-c2ccccc2)cc1C#N	NS1 function inh inconclusive, CHX counter 30.0, Pf growth 48h inconclusive
CCOc1ccc(S(=O)(=O)N2CCCCC2)cc1NC(=O)C1CSC2(C)CCC(=O)N12 (configuration not stated)	Pf growth 96h inconclusive, Pf growth 48h 1.04µM (no result: NS1 function inh, CHX counter, Shiga toxin inh)
CC(=O)c1ccc(OCc2cc(C(=O)NCCn3nc(C)cc3C)no2)cc1	Pf growth 96h inconclusive, CHX counter 81, Pf growth 48h inconclusive, Shiga toxin inh 63
CCOC(=O)C(C)n1cnc2c(nnn2Cc2ccc(Cl)cc2)c1=O (configuration not stated)	Pf growth 96h 8.28µM (no result: Pf growth 48h)
CCOc1cc(CNc2ccc(S(N)(=O)=O)cc2)cc(Cl)c1OC	none
CSc1ccccc1NC(=O)c1ccc(N2CCCC2=O)cc1	none (no result: NS1 function inh, CHX counter, Shiga toxin inh)
CC(C)c1ccc(OCC(O)CNC(C)c2ccccc2)cc1 (configuration not stated)	Pf growth 96h inconclusive, Pf growth 48h 4.7µM
CC(Sc1nnc(Cc2cccs2)n1C1CC1)C(=O)NC1CCS(=O)(=O)C1 (configuration not stated)	Pf growth 48h inconclusive (no result: NS1 function inh, CHX counter, Shiga toxin inh)

From PubChem
